Source: PubChem
Only a selection was taken, and hits are over-represented in it overall.
VCAM1 TNFa pot = potentiators of TNFa-induced VCAM1 expression, primary screen, imaging, HUVEC, TNFa stimulus, immunofluorescence. HUVEC TNFa-stimulated VCAM-1 immunofluorescence, high-content imaging; scaled per plate to unstimulated/TNFa-only wells. activation, % at 2 µM. hit rate 0.19% among 93,000;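 active means activation above the screen mean plus 3 SD, with well images confirming the hit on visual review, cut at about 28% in these data, passing the limit was not always enough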;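 further: signal is the number of cytoplasmic VCAM-1 stained grains per positive cell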
VCAM1 pot conf = potentiators of TNFa-induced VCAM1 expression, confirmation, imaging, HUVEC, triplicate retest; 230 tested, under 10 active; shares compounds with VCAM1 TNFa pot; activation, % at 2 µM; AID 1034, 2008; HUVEC TNFa-stimulated VCAM-1 immunofluorescence imaging;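 active means activation above 30% in triplicate retests at 2 µM, then confirmed by visual review of the well images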
Of the large screens only hits and unclear results are named; the others gave an inactive call (follow-up assays come after a bar, where shown).

CC1CCC(NCC(O)c2ccccc2)CC1 (stereo not given)	none
Cc1cc(C=O)c(C)n1CC1CCCO1 (stereo not given)	none
CC(Cc1ccccc1)NC(=O)NC(C)Cc1ccccc1 (stereo not given)	VCAM1 TNFa pot 33 | VCAM1 pot conf inactive
C/C(Cl)=C/CC1(CN2CCCC2=O)C(=O)NC(=O)NC1=O	VCAM1 TNFa pot 106 | VCAM1 pot conf inactive
CCOC(=O)c1[nH]c(C)c(C(=O)N2CCC3(CC2)OCCO3)c1C	VCAM1 TNFa pot 117 | VCAM1 pot conf inactive
O=C(Nc1ccccc1OC(=O)N1CCOCC1)N1CCOCC1	none
COC(=O)c1cc2c(s1)=NC=NP=2(N1CCOCC1)N1CCOCC1	none
COc1ccc(Cl)cc1NC1=NCC(C)S1 (stereo not given)	none
O=C1CN(C(=O)CN2CCCCC2)C(c2ccccc2)c2cc(Br)ccc2N1 (stereo not given)	none
Cc1occc1C(=O)N1CCC2(CC1)OCCO2	none
C=CCn1c(O)c(C(C)=NCc2cc(OC)cc(OC)c2)c(=O)[nH]c1=O	none
CCC12CN3CCN(CC(C3)/C1=N\O)C2	none
CCOP(=S)(OCC)c1ccc(N(C)C)cc1	none
CC1CN=C(Nc2ccc(N(C)C)cc2)S1 (stereo not given)	none
CS(=O)(=O)N1CCCC(C(=O)N2CCC3(CC2)OCCO3)C1 (stereo not given)	none
Cc1ccc(-c2nc3ccccc3c(=O)n2-c2nccs2)cc1	VCAM1 TNFa pot 56 | VCAM1 pot conf inactive
Cc1cc(C)c(NC2=NCCCS2)c(C)c1	none
Cc1ccc(C2(O)CC(C)N(C)CC2C)cc1 (stereo not given)	none
CCCCC(=O)C1C(=O)NC(=O)NC1=O	none
COc1ccc(/C=C2\C(=N\O)C3CCN2CC3)cc1	none
